26 compounds from PubChem BioAssay AID2685 (National Center for Advancing Translational Sciences (NCATS), 2010) can be followed below.

Structures are written as SMILES. In all, about 320,000 compounds went through this assay and about 2,100 (0.66%) were called active. Roughly 53% stayed inconclusive and do not appear here. Calls come from the whole dose curve; as a rule, active = well fitted inhibition curve with a large enough effect in the signal ratio, with a control signal flat (not every such curve was filed as active); inconclusive = small, poorly fitted or top-dose-only effect, or effect the other way, or a change in a side signal; inactive = flat fitted curve, though single readings scatter; the % refers to the signal ratio. The sample as a whole holds a higher share of actives than the screen did.
Potency is the fitted concentration of half-maximal effect.

The test can be described thus: qHTS Assay for Lipid Storage Modulators in Drosophila S3 Cells.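 For cell number change: cells counted by Cell Tracker Red CMTPX staining in the red channel.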 For lipid storage change, negative = inhibition: % is set by controls: 0 for no effect and ±100 for the full control effect. The conditions noted are these: BODIPY lipid droplet fluorescence, 18-24 h, cells fed with added oleic acid; cell number change: measured here: cell count max response; series mostly up to 46.1 µM; lipid storage change, negative = inhibition: at the top concentration. In outline:
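Drosophila S3 cells got compounds at several concentrations plus oleic acid (400 uM solution). Laser-scanning cytometry with 488 nm excitation read lipid droplets at 500-530 nm and cells at 575-640 nm. Percent activity was relative to 20 uM Triacsin C.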
In general terms: qHTS replaces the single test concentration by a dilution series.
In the case of `O=C(Nc1cccc(C(F)(F)F)c1)c1cncs1`, the “lipid storage change, negative = inhibition” value was -24.4% (inactive).
`N=c1c(C(=O)NCc2ccccc2)cc2c(=O)n3ccccc3nc2n1CCCN1CCOCC1`: the “lipid storage change, negative = inhibition” value was 8.53% (inactive) and the cell number change is -5.03%.
Consider `CCN(CC)c1ccc(/C=C(/C#N)C(=O)NCc2ccccc2)o1`, for which the Potency is 2.06 µM (active) and the cell number change was determined as -20.4%.
In the case of `COc1cc(C(=O)Nc2ccccc2C(=O)NCc2cccnc2)cc(OC)c1OC`, the outcome was inactive and the cell number change worked out at -22.9%.
For the compound `Cc1ccc(S(=O)(=O)N2CCOCC2)cc1NC(=O)COC(=O)CNC(=O)c1ccccc1`, the “lipid storage change, negative = inhibition” value is 0.338% (inactive) and the cell number change is 5.41%.
Take `Cc1ccccc1N(Cc1cc(=O)[nH]c2ccccc12)C(=O)CCl`: the result was inactive and the cell number change is 13.2%.
Consider `Cc1cccc(OC2CCN(Cc3c(C(=O)N4CCCC4)nc4ccccn34)CC2)c1`, for which the “lipid storage change, negative = inhibition” value is 28.5% (inactive) and the cell number change came to 17.9%.
For the compound `O=C(CC(=O)N/N=C/c1ccc(Cl)cc1Cl)NCc1ccccc1`, the “lipid storage change, negative = inhibition” value is 28.5% (inactive) and the cell number change is -3.68%.
Turning to `Cc1ccc(S(=O)(=O)N2CCCOC2)cc1`, the Potency was 20.6 µM (active) and the cell number change is -23.3%.
For the compound `CC[n+]1c(/C=C/N(C)c2ccccc2)oc2ccc(F)cc21`, the Potency was 25.9 µM (active) and the cell number change was 6.99%.
With `COc1ccc(C(=O)NCc2oc(-c3ccccc3)cc2C(=O)O)cc1`, the “lipid storage change, negative = inhibition” value is 20.5% (inactive) and the cell number change came out at -4.88%.
Consider `CC1CN(Cc2ccccc2)C(C)CC1O` (stereo unspecified), for which the “lipid storage change, negative = inhibition” value is 4.32% (inactive) and the cell number change is 13.3%.
For `O=C(O)CCc1nc(-c2cccs2)no1`, in that order: 1.61% (inactive) and -23%.
The matching figures for `CC1CN(C(=O)c2ccc(COc3ccc4ccccc4c3)o2)CC(C)O1` (stereo unspecified): 17.9% (inactive) and 18.9%.
Take `CCCCSCCCNC(=S)Nc1ccccc1C`: the “lipid storage change, negative = inhibition” value is 3.97% (inactive) and the cell number change is -6.21%.
As to `COc1ccccc1N1CCN(C(=O)c2sc3nc4n(c(=O)c3c2C)CCC4)CC1`, the “lipid storage change, negative = inhibition” value was -15.3% (inactive) and the cell number change is -21.5%.
For `COCCCNC(=S)N(Cc1ccccc1)Cc1ccccc1`, in that order: -3.1% (inactive) and -0.836%.
For `O=C(CSc1ccccc1)Nc1nnc(COc2ccc(Cl)cc2)s1`, the Potency was 9.2 µM (active) and the cell number change amounted to -4.77%.
Consider `Cn1c(C(=O)Nc2ccccc2)cc2sccc21`, for which the “lipid storage change, negative = inhibition” value is -9.82% (inactive) and the cell number change is -17.5%.
Take `Cc1ccc(Cl)cc1N(CC(=O)Nc1cccc(N(C)S(C)(=O)=O)c1)S(C)(=O)=O`: the Potency was 14.6 µM (active) and the cell number change was -15.4%.
With `CCOCCCn1c(SCc2nc3ccccc3s2)nc2ccccc2c1=O`, the Potency is 3.66 µM (active) and the cell number change is -21.8%.
Regarding `COc1ccc(COC(=O)C2CC(=O)N(Cc3ccc(C)cc3)C2)cc1` (stereo unspecified), the cell number change is -16.1% and the outcome is “inactive [at 0.369 µM]”.
Consider `Cc1sc(NC(=O)/C=C/c2ccco2)c(C(=O)O)c1C`, for which the “lipid storage change, negative = inhibition” value is -1.31% (inactive) and the cell number change is 4.19%.
The matching figures for `O=C(c1ccco1)N1N=C(c2ccc3nccnc3c2)CC1c1ccccc1` (stereo unspecified): 2.86% (inactive) and 13.8%.
For `O=C(Nc1nnc(-c2cccs2)o1)C1CC1`, in that order: -0.337% (inactive) and -5.18%.
With `O=C(O)CCCCCN1C(=O)/C(=C/c2ccncc2)SC1=S`, the call was inactive and the cell number change is 8.67%.
